Structures are written as SMILES. Among all 85,000 compounds or so, about 35 (0.04%) were called active.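 The calls were made as follows: active = viability drop by adding the cancer drug above about 55%, with treated viability meeting a 40% cutoff (limit read from the data); inactive = the rest, inconclusive results apart.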 Only a selection was taken, and actives are over-represented in it overall.

The assay is described as follows: MRP1 drug-resistance reversers in H69AR cells – cell-based, doxorubicin co-treatment, primary screen (AID 602).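 As to differential viability (reversal): larger differential means the compound sensitizes cells more to doxorubicin.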 The following applies: CellTiter-Glo, 72 h, at 10 µM; for differential viability (reversal): stronger effect = higher value. A general note: Cellular ATP, detected with luciferase, serves as a proxy for viable cell number.
The mark [1] stands for this setting: H69AR cells + 2 uM doxorubicin, measured here: viability with 2 uM doxorubicin, stronger effect = lower value.
The mark [2] stands for this setting: H69AR cells, measured here: cytotoxicity without doxorubicin.

As a reminder, the viability is a read-out of living cells in per cent, often relative to untreated cells. On to `N=c1c2c3c(sc2nc2n1CCCCC2)CCCC3`, for which the differential viability (reversal) (H69AR cells + 2 uM doxorubicin) is 9.08% (inactive). For the same compound, the viability came out at 75.2% under setting [1] and 84.3% under setting [2].

Take `COCCn1c(C)cc(C2=NNC(=Nc3ccc(F)cc3)SC2)c1C`: the differential viability (reversal) (H69AR cells + 2 uM doxorubicin) was -17.5% (inactive). Besides, the viability is, setting by setting: under setting [1], 106%; under setting [2], 88.2%.

Take `Cc1nc2ccccc2n1C(=O)N1CCOCC1`: under “H69AR cells + 2 uM doxorubicin”, the differential viability (reversal) was -2.57% (inactive). Besides, the viability worked out at 85.1% under setting [1] and 82.5% under setting [2].

With `O=C(CN1CCCCC1)N1c2ccccc2Sc2ccc(C(F)(F)F)cc21`, under “H69AR cells + 2 uM doxorubicin”, the differential viability (reversal) is -4.36% (inactive). Also, the viability is 91.2% under setting [1] and 86.8% under setting [2].

In the case of `O=C(c1ccc(Cl)c(Cl)c1)N1CCCC1`, the differential viability (reversal) (H69AR cells + 2 uM doxorubicin) was -4.92% (inactive). Also, the viability by setting is: under setting [1], 100%; under setting [2], 95.3%.

As to `Cc1ccc(SCCC(=O)OCC(=O)Nc2ncc(Cl)cc2Cl)cc1`, the differential viability (reversal) (H69AR cells + 2 uM doxorubicin) is 6.94% (inactive). Moreover, the viability worked out at 72.7% under setting [1] and 79.6% under setting [2].

As to `C=CCn1c(SCC(=O)c2ccc(Br)cc2)nnc1C(C)NC(=O)Cc1ccc(OC)cc1` (centres undefined), for the setting “H69AR cells + 2 uM doxorubicin”, the differential viability (reversal) was 22.5% (inactive). In addition, the viability amounted to 49.3% under setting [1] and 71.8% under setting [2].

`Cc1cc2nc(C)n(CCCNC(=O)Nc3ccccc3)c2cc1C`: the differential viability (reversal) (H69AR cells + 2 uM doxorubicin) is 7.8% (inactive). For the same compound, the viability under setting [1] was found to be 83.9% and the viability under setting [2] is 91.7%.

Consider `Cc1cc(C)c(NC(=O)CN2CCOCCOCCOCCOCC2)c(C)c1`, for which, for the setting “H69AR cells + 2 uM doxorubicin”, the differential viability (reversal) was 8.19% (inactive). In addition, the viability by setting is: under setting [1], 89%; under setting [2], 97.2%.

Take `CC(C)(C)NC(=O)Cn1c(SCC(=O)Nc2nccs2)nc2ccccc21`: the differential viability (reversal) (H69AR cells + 2 uM doxorubicin) is 7.96% (inactive). For the same compound, the viability came to 84.5% under setting [1] and 92.5% under setting [2].

In the case of `COC(=O)c1sccc1NC(=O)CCC1CCCC1`, the differential viability (reversal) (H69AR cells + 2 uM doxorubicin) was 11.8% (inactive). Besides, the viability came to 81.7% under setting [1] and 93.5% under setting [2].

Regarding `O=c1c2ccccc2nc2n1C1(CCCCC1)Cc1ccccc1-2`, the differential viability (reversal) (H69AR cells + 2 uM doxorubicin) is -4.43% (inactive). The viability runs as follows: under setting [1], 88.2%; under setting [2], 83.7%.

As to `CC1=CC(C)(C)Nc2ccc(OC(=O)C(Cc3ccccc3)N3C(=O)C4CCCCC4C3=O)cc21` (centres undefined), the differential viability (reversal) (H69AR cells + 2 uM doxorubicin) is 11.8% (inactive). Further, the viability was found to be 68.5% under setting [1] and 80.3% under setting [2].

Take `CCN1C(=O)/C(=C2/Sc3ccc(OC)cc3N2C)SC1=Nc1ccc(C)cc1`: where the note is “H69AR cells + 2 uM doxorubicin”, the differential viability (reversal) is -4.5% (inactive). Besides, the viability is, setting by setting: under setting [1], 70.6%; under setting [2], 66.1%.

Turning to `CO/N=C(/CS(=O)(=O)c1ccc(Br)cc1)c1ccc(OC)cc1`, the differential viability (reversal) (H69AR cells + 2 uM doxorubicin) was -26.9% (inactive). In addition, the viability under setting [1] was determined as 58.3% and the viability under setting [2] stood at 31.4%.

In the case of `CC(=O)c1cccc(NC(=O)N2CCCC2C(=O)NCCc2ccccc2)c1` (centres undefined), the differential viability (reversal) (H69AR cells + 2 uM doxorubicin) was 1.66% (inactive). The viability reads like this: under setting [1], 89.9%; under setting [2], 91.5%.

With `Nc1ccc(-n2nncc2-c2ccco2)cc1`, the differential viability (reversal) (H69AR cells + 2 uM doxorubicin) is 59.2% (active). For the same compound, the viability is, setting by setting: under setting [1], 39.6%; under setting [2], 98.8%.

Consider `Cn1ccs/c1=N\S(=O)(=O)c1ccc(C(C)(C)C)cc1`, for which, for the setting “H69AR cells + 2 uM doxorubicin”, the differential viability (reversal) was 11.8% (inactive). The viability under setting [1] was 77.6% and the viability under setting [2] is 89.4%.

Turning to `Cc1ccc(Nc2nnc(SCc3ccccc3)s2)cc1`, the differential viability (reversal) (H69AR cells + 2 uM doxorubicin) was 25.2% (inactive). In addition, the viability by setting is: under setting [1], 73%; under setting [2], 98.2%.

On to `Cc1ccc(S(=O)(=O)Oc2ccc(/C=N/NC(=O)c3c(Cl)cnn3C)cc2)cc1`, for which the differential viability (reversal) (H69AR cells + 2 uM doxorubicin) is -3.21% (inactive). Also, the viability under setting [1] was 82.4% and the viability under setting [2] stood at 79.2%.

Consider `CCOC(=O)c1cnn(Cc2ccccc2Cl)c1N`, for which, under “H69AR cells + 2 uM doxorubicin”, the differential viability (reversal) is 4.58% (inactive). In addition, the viability under setting [1] turned out to be 91.6% and the viability under setting [2] turned out to be 96.2%.

As to `CC(=O)Nc1ccc(N2C(=O)CCC2=O)cc1C`, the differential viability (reversal) (H69AR cells + 2 uM doxorubicin) is -10.5% (inactive). Besides, the viability runs as follows: under setting [1], 86.7%; under setting [2], 76.2%.

Regarding `O=C(CN1CCSCC1)N/N=C/c1ccc(F)cc1`, for the setting “H69AR cells + 2 uM doxorubicin”, the differential viability (reversal) is 8.43% (inactive). The viability reads like this: under setting [1], 90.1%; under setting [2], 98.5%.

In the case of `O=C(CCS(=O)(=O)c1cccc2nsnc12)N1CCN(c2ccccc2F)CC1`, for the setting “H69AR cells + 2 uM doxorubicin”, the differential viability (reversal) was 10.9% (inactive). In addition, the viability was determined as 80% under setting [1] and 91% under setting [2].

Regarding `Cc1nnc(OCC(=O)NCCC2=CCCCC2)c2ccccc12`, the differential viability (reversal) (H69AR cells + 2 uM doxorubicin) is -0.56% (inactive). In addition, the viability under setting [1] is 101% and the viability under setting [2] came out at 101%.

`COc1ccc(-n2c(C)csc2=S)cc1`: the differential viability (reversal) (H69AR cells + 2 uM doxorubicin) is -2.75% (inactive). Also, the viability came out at 89.3% under setting [1] and 86.6% under setting [2].

In the case of `CCCC1NC(=O)NC(C)=C1C(=O)OCC` (centres undefined), the differential viability (reversal) (H69AR cells + 2 uM doxorubicin) is 2.9% (inactive). In addition, the viability is 96.9% under setting [1] and 99.8% under setting [2].

Consider `CCOC(=O)C1=C(CSc2nnnn2C)N(C)C(=O)NC1c1ccccc1` (centres undefined), for which the differential viability (reversal) (H69AR cells + 2 uM doxorubicin) is 12.1% (inactive). Also, the viability was determined as 81% under setting [1] and 93.1% under setting [2].

With `CC1(C)COC(c2cccn2Cc2ccccc2Cl)=N1`, the differential viability (reversal) (H69AR cells + 2 uM doxorubicin) is 13.1% (inactive). The viability reads like this: under setting [1], 90.7%; under setting [2], 104%.

On to `CCc1ccc2c(c1)C1(NN=C(c3ccccc3)S1)C(=O)N2` (centres undefined), for which the differential viability (reversal) (H69AR cells + 2 uM doxorubicin) is -18.7% (inactive). In addition, the viability is 34% under setting [1] and 15.2% under setting [2].

Regarding `CCCCN1C(=O)/C(=C2/C=CC=CN2C)SC1=S`, under “H69AR cells + 2 uM doxorubicin”, the differential viability (reversal) is 1.69% (inactive). Moreover, the viability is, setting by setting: under setting [1], 88.5%; under setting [2], 90.2%.

Regarding `CC(C)=C1SC(N2CCN(c3cccc(C)c3)CC2)=NC1=O`, the differential viability (reversal) (H69AR cells + 2 uM doxorubicin) is 15.1% (inactive). The viability by setting is: under setting [1], 81.8%; under setting [2], 96.9%.

`CCOC(=O)C1C(=O)NCC1c1ccccc1` (centres undefined): where the note is “H69AR cells + 2 uM doxorubicin”, the differential viability (reversal) is 1.49% (inactive). Further, the viability runs as follows: under setting [1], 98.4%; under setting [2], 99.9%.

For the compound `CCn1c(-c2ccoc2C)n[nH]c1=S`, the differential viability (reversal) (H69AR cells + 2 uM doxorubicin) was 3.26% (inactive). The viability runs as follows: under setting [1], 86.2%; under setting [2], 89.5%.

For the compound `COc1ccc(-c2cc(C(=O)NCc3ccco3)no2)cc1OC`, the differential viability (reversal) (H69AR cells + 2 uM doxorubicin) is 7.53% (inactive). In addition, the viability under setting [1] turned out to be 92.6% and the viability under setting [2] was 100%.

Turning to `COc1ccc(CNC(=O)CCn2cccc2)cc1`, the differential viability (reversal) (H69AR cells + 2 uM doxorubicin) was -1.19% (inactive). Moreover, the viability by setting is: under setting [1], 100%; under setting [2], 98.9%.

Consider `Cc1cc(O)cc(O)c1C(=O)Cc1cnn(-c2ccccc2)c1`, for which the differential viability (reversal) (H69AR cells + 2 uM doxorubicin) was 13% (inactive). Further, the viability reads like this: under setting [1], 66.8%; under setting [2], 79.8%.

For the compound `Cc1ccc(C(=O)N/N=C/c2sc(=O)n(Cc3cccc(C(=O)O)c3)c2Cl)cc1`, the differential viability (reversal) (H69AR cells + 2 uM doxorubicin) was -5.62% (inactive). Also, the viability under setting [1] came to 92.7% and the viability under setting [2] was 87.1%.

The record behind these values is PubChem BioAssay AID602 (SRMLSC, 2007).
